Experimental data published in PubChem BioAssay AID2796 (The Scripps Research Institute Molecular Screening Center, 2010).
About 8,000 (2.5%) of roughly 320,000 compounds were called active. Cut-off read from the data, not from the text of the source: active = activation above about 47%; inactive = the rest. Only a selection was taken, and actives are over-represented in it overall.

What follows are molecules tested against Aryl hydrocarbon receptor (Homo sapiens) (UniProt P35869) (assay: AHR activators, primary screen, cell-based, luminescence, luciferase reporter, human (AID 2796;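 note: 0% = vehicle wells and 100% = reference agonist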)). Details: AHR-responsive luciferase reporter cells, at 5 µM, hits give high values.
Chain of Aryl hydrocarbon receptor (Homo sapiens) (P35869 whole entry, looked up): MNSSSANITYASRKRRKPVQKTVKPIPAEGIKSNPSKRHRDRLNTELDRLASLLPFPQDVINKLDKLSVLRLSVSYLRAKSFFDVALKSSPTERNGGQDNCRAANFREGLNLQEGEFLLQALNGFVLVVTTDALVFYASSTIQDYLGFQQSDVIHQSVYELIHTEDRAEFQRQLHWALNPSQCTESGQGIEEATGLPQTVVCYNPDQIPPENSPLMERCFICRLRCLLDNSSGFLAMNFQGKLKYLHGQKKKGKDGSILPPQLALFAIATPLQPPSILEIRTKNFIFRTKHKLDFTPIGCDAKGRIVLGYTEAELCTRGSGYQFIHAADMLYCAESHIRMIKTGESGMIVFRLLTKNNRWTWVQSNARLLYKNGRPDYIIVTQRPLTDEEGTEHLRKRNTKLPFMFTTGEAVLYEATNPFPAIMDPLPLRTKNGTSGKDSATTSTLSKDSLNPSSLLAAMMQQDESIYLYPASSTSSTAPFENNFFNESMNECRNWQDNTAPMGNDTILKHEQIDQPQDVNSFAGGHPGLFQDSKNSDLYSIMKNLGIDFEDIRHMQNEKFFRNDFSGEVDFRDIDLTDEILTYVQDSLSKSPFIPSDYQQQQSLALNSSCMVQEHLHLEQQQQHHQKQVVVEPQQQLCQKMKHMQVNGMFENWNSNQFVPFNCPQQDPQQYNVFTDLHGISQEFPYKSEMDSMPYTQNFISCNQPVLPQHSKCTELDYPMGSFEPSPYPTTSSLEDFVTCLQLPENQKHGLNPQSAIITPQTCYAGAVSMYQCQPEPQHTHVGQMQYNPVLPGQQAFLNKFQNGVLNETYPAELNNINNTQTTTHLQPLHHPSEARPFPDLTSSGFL

activation, active:
Cn1c(NC(=O)c2ccccc2)nc2ccccc21 76.5%
CSc1ccc(C#N)cc1NC(=O)c1cccc(Cl)c1 58.8%
CCCc1cc(=O)oc2c(C)c(OCC(=O)NCc3ccccn3)ccc12 65.7%
CCNC(=S)N(CCc1c(C)[nH]c2ccc(C)cc12)Cc1ccco1 59.4%
O=C(COc1ccc(-c2ccccc2)cc1)NN=C1CCCC1 52.1%
O=C(CCCCCn1c(=O)[nH]c2ccccc2c1=O)NCCc1c[nH]c2ccccc12 54.7%
COc1ccc(Nc2ncnc3ccc(Br)cc23)c(OC)c1 52.9%
C=CCn1c(=NC(=O)c2cccs2)sc2cc(NC(C)=O)ccc21 118%
C=CCN(CC=C)S(=O)(=O)c1ccc(C(=O)Nc2nc3c(s2)CCc2ccccc2-3)cc1 50.7%
O=C(Nc1ccc(C2CC2(Cl)Cl)cc1)c1cccc([N+](=O)[O-])c1 (stereo unspecified) 96.3%
O=C(c1cncc(Br)c1)N1CCN(c2ccc([N+](=O)[O-])cc2)CC1 52.5%

activation, inactive:
Cc1occc1C(=O)Nc1cccc(S(=O)(=O)N2CCOCC2)c1 3.12%
COc1ccccc1-c1nnc(SCC(=O)N2CC(C)CC(C)C2)o1 (stereo unspecified) 29%
CCN(CC)S(=O)(=O)N1CCC(C(=O)NC(C)CCc2ccccc2)CC1 (stereo unspecified) -1.06%
CSc1ncccc1C(=O)Nc1ccc2c(c1)OCO2 32.3%
Cn1cccc1C(=O)NC(=O)COC(=O)Cc1coc2ccc3ccccc3c12 16.2%
Cc1ccccc1OCCC(=O)OCC(=O)NC(C)c1ccccc1 (stereo unspecified) -2.01%
CCOC(=O)C1=NNC2(c3ccc(Cl)cc3)C(=O)N(c3cc(C)cc(C)c3)C(=O)C12 (stereo unspecified) 5.66%
CCOc1ccc(NS(=O)(=O)c2ccc(Cl)c(C(=O)N(C)Cc3cccnc3)c2)cc1 -0.23%
O=C(Nc1nnc(-c2ccccc2)o1)c1cc(-c2cccs2)nc2ccccc12 5.25%
CCCn1nnc2sc3c(c2c1=O)CCC(C)C3 (stereo unspecified) -0.09%
Cc1ccc(-c2nc(-c3ccncc3)no2)c(C)c1 3.29%
OC(COCCC12CC3CC(CC(C3)C1)C2)CN1CCCCC1 (stereo unspecified) 0.68%
C/C(=N\NC(=S)NC1CCCCC1)c1ccc(C)o1 8.26%
O=C(c1ccc(N2CCOCC2)c([N+](=O)[O-])c1)N1CCN(S(=O)(=O)c2cccs2)CC1 -4.2%
CCOc1ncccc1C(=O)NNC(=O)c1cccc(S(=O)(=O)Nc2ccccc2OC)c1 -1.36%
Cc1cc(=O)[nH]c(N/N=C/c2ccc3c(c2)OCCO3)n1 14.6%
Cc1cccc(NS(=O)(=O)c2ccc([N+](=O)[O-])cc2)n1 1.34%
CC(C)N(Cc1nnc(-c2ccccc2Br)o1)C(=O)c1cc(Cl)nc2ccccc12 18.6%
COc1ccc(NS(=O)(=O)c2cc(NC(=O)c3ccc(S(=O)(=O)N(C)C)cc3)ccc2N2CCOCC2)cc1 0.52%
O=C(O)c1cccnc1NC1CCCC1 -0.53%
CC1CC(C)CN(C(=O)C2CC(=O)N(c3ccc(F)cc3)C2)C1 (stereo unspecified) -4.43%
CCn1c(=O)cc(SCC(=O)NCc2ccc3c(c2)OCO3)c2ccccc21 6.43%
CCCN(CCc1ccccc1)C1CCc2c(O)cccc2C1 (stereo unspecified) 3.78%
COc1cccc(-n2cc(C(=O)O)c3ccccc3c2=O)c1 -1.78%
CN(c1ccc(OCC(=O)OCC(=O)Nc2cccc([N+](=O)[O-])c2)cc1)S(=O)(=O)c1ccc(F)cc1 2%
CCOC(=O)c1cc(S(=O)(=O)NCCc2ccc(OC)c(OC)c2)cn1C 1.77%
Cc1nc(SCC(=O)NC2CCCCC2C)c(C#N)c(C)c1C (stereo unspecified) -1.86%
CC1CN(CC(=O)NC(C)c2ccccc2)CC(C)O1 (stereo unspecified) -1.1%
O=C(O)c1ccccc1-c1ccccc1C(=O)NCCc1ccccc1 -1.22%
CC1CCN(Cc2nc(-c3ccc(Cl)cc3)no2)CC1 -0.15%
Cc1ccc(S(=O)(=O)CCC(=O)OCC(=O)NCCc2ccc(S(N)(=O)=O)cc2)cc1 -0.33%
Cc1ccc(CN(CC(=O)NC2CCCCC2)C(=O)c2csnn2)cc1 -0.48%
CN(C)c1ccc(/C=N/Nc2cc(N3CCOCC3)nc(N3CCOCC3)n2)cc1 7.92%
C=CCn1c(C)cc(C2=NNC(=NCC)SC2)c1C -11%
Cc1ccc2nc(Nc3ccccc3)cc(C)c2c1 26.6%
Cc1cc(S(=O)(=O)Nc2ccc(C(=O)NCC(c3ccco3)N3CCCC3)cc2)ccc1F (stereo unspecified) 2.37%
O=C(N/N=C/c1cccc(Br)c1)c1ccc(N2CCCC2=O)cc1 -0.14%
COc1ccccc1-c1nnc(-c2ccc(F)cc2)o1 33.5%
Nc1nc(C23CC4CC(CC(C4)C2)C3)cs1 -0.51%
CC(=O)O[C@H]1CC[C@@]2(C)[C@@H](CC[C@@H]3[C@@H]2CC[C@]2(C)[C@@H](C(C)(C)O)C[C@@H]32)C1 1.86%
COc1ccccc1OCc1nc2ccccc2s1 45.1%
CC1CN/C(=C\C(=O)c2ccc(Br)cc2)C(=O)N1 (stereo unspecified) -14.4%
COc1ccccc1CNC(=O)c1ccc(CS(=O)(=O)c2ccccc2)o1 -0.56%
CN(C)c1ccnc(Nc2ccc(F)cc2)c1C#N 10.8%
COCCN(Cc1cc2cc3c(cc2nc1Cl)OCO3)C(=O)c1cccc(C)c1 11.9%
N#CCSc1nc2ccc(N3CCOCC3)cc2c(=O)n1CCc1ccccc1 1.4%
CCOC(=O)N1CCC(NC(=O)CCc2cn(C)c3ccccc23)CC1 -3.32%
COCCNC(=S)N(CCc1c(C)[nH]c2ccc(C)cc12)Cc1cccnc1 20.1%
O=C(NC1CCCC1)C(=O)c1c[nH]c2ccccc12 -1.15%
CCNC(=O)c1cccc(NC(=O)C2CC(=O)N(CCc3ccccc3)C2)c1 (stereo unspecified) 2.07%
